Experimental findings from PubChem BioAssay (Tox21) are described below.

Assay [1] can be described thus: cAMP Responsive Elements (CRE) small molecule antagonists, cell-based qHTS assay: qHTS cell viability counter screen (AID 2060913). Note: nearly all actives have a fitted effect of over 40% in size. Particulars: CRE-bla HEK293T viability, CellTiter-Glo luminescence, 5 h; series mostly up to 92.4 µM. Summed up: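 HEK293T CRE-bla, 2,000 cells/well, 18 h preincubation; cpd in DMSO + NKH477 0.25 uM final, 3 h 37 C/5% CO2; LiveBLAzer 2 h RT, then CellTiter-Glo 30 min RT, luminescence.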
For orientation: qHTS replaces the single test concentration by a dilution series.

Assay [2] can be described thus: cAMP Responsive Elements (CRE) small molecule agonists, cell-based qHTS assay: qHTS cell viability counter screen (AID 2060914). Note: nearly all actives have a fitted effect of over 50% in size. Particulars: CRE-bla HEK293T viability, CellTiter-Glo luminescence, 5 h; series mostly up to 92.4 µM. Summed up:
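In the same wells as the reporter read, viability of CRE-bla HEK 293T cells was quantified by CellTiter-Glo luminescence after a 3 h compound exposure.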

Inconclusive results are not listed. A number with no mark means an inactive call. The source made the active and inactive calls. Calls come from the whole dose curve; as a rule, active = well fitted cell-killing curve with a large enough effect in the repeat runs; inconclusive = weak or mixed curves, or effect the other way; inactive = flat fitted curve, though single readings scatter.
% is set by controls: 0 for no effect and ±100 for the full control effect.

For `O=C1NCN(c2ccccc2)C12CCN(CCCOc1ccc(F)cc1)CC2`, the Potency entry in assay [1] and in assay [2] was “inactive” in each case.
Consider `Cc1cc(Cl)ccc1N`, for which the Potency entry in assay [1] and in assay [2] was “inactive” each time.
Consider `c1ccc(P(c2ccccc2)c2ccccc2)cc1`, for which the Potency entry in assay [1] and in assay [2] was “inactive” in each case.
As for `COC(=O)c1ccccc1CS(=O)(=O)NC(=O)Nc1nc(OC)cc(OC)n1`, the Potency result in assay [1] and in assay [2] was “inactive” throughout.
Regarding `CCc1cnc(C2=NC(C)(C(C)C)C(=O)N2)c(C(=O)O)c1` (centres undefined), the Potency entry in assay [1] and in assay [2] was “inactive” in each case.
As to `O=C1OC(=O)C2C1C1(Cl)C(Cl)=C(Cl)C2(Cl)C1(Cl)Cl` (centres undefined), the Potency result in assay [1] and in assay [2] was “inactive” throughout.
Take `[Cl][Sb]([Cl])[Cl]`: the Potency result in assay [1] and in assay [2] was “inactive” each time.
As to `[Cl-].[Cl-].[Cl-].[Fe+3]`, the Potency result in assay [1] and in assay [2] was “inactive” each time.
Turning to `CNC(=O)Oc1ccc(N(C)C)c(C)c1`, the Potency result in assay [1] and in assay [2] was “inactive” in each case.
For `CC(C)CBr`, the Potency entry in assay [1] and in assay [2] was “inactive” each time.
`BrC(Br)Br`: the Potency entry in assay [1] and in assay [2] was “inactive” each time.
As to `N#C/C(N)=C(/N)C#N`, the Potency entry in assay [1] and in assay [2] was “inactive” each time.
As for `COC(=O)C(c1ccccc1)C1CCCCN1` (centres undefined), the Potency result in assay [1] and in assay [2] was “inactive” throughout.
For the molecule `COCCl`, the Potency entry in assay [1] and in assay [2] was “inactive” in each case.
In the case of `NN=C(N)N`, the Potency result in assay [1] and in assay [2] was “inactive” each time.
Turning to `OCC(Br)CBr` (centres undefined), the Potency result in assay [1] and in assay [2] was “inactive” in each case.
Consider `CON(C)C(=O)Nc1ccc(Cl)cc1`, for which the Potency entry in assay [1] and in assay [2] was “inactive” each time.
In the case of `CC1=C(C(=O)Nc2ccccc2)S(=O)(=O)CCO1`, the Potency result in assay [1] and in assay [2] was “inactive” throughout.
Regarding `O=NN1CCCC1`, the Potency entry in assay [1] and in assay [2] was “inactive” each time.
Turning to `Clc1c(Cl)c(Cl)c(Cl)c(Cl)c1Cl`, the viability change, negative = cytotoxic in assay [1] is 2.46% [at 8.39 µM]. Further, the activity change, negative = cytotoxicity in assay [2] was 9.47% [at 8.39 µM].
On to `Nc1ccc2c(c1)Cc1ccccc1-2`, for which the Potency entry in assay [1] and in assay [2] was “inactive” in each case.
With `Nc1c(Cl)c(Cl)nc(C(=O)O)c1Cl`, the Potency result in assay [1] and in assay [2] was “inactive” throughout.
